# Results from the supplement of paper PMC3334620.
# The full ranking holds about 33,000 sequences; the median of “E-score (-0.5 to 0.5)” is about -8e-05, and the highest 2% start at about 0.23. The list comes from a sample in which the highest values are over-represented; it also holds similar and randomly drawn sequences.
# Biological target: T1, Nrg2 (UniProt P38082)
# T1 sequence: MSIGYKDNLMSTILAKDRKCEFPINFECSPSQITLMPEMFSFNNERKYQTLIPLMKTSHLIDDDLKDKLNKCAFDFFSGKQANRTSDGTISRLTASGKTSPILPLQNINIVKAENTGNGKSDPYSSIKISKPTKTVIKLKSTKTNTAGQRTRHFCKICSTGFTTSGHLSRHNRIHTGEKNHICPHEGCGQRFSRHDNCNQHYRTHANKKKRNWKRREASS
# Test: PBM E-score (8-mer binding enrichment) (E-score (-0.5 to 0.5)); higher = stronger / more preferred TF binding
# Conditions: protein concentration: 100 nM; construct: GST-full length
# Procedure, shortened: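 Yeast transcription factors, full-length or as DNA-binding domains, were expressed with a GST tag using PURExpress in vitro transcription/translation. At about 100-200 nM they were applied to universal all-10-mer Agilent arrays, double-stranded by primer extension on fresh or once-stripped slides. Fluorescent anti-GST detected bound protein, and masliner normalised the scans. E-scores for ungapped eight-base words, pooled with reverse complements, came from the Universal PBM Analysis Suite.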
row,Sequence,PBM E-score
1,AGCCGGAG,0.023
2,AACCTCGA,0.0566
3,GGCCCTGA,0.24
4,AACAGGGA,0.176
5,TGAGTCAA,0.0756
6,TCTCGCAA,-0.0499
7,GATAAGAA,0.0876
8,ATATACAA,0.237
9,ACAGCGCA,0.00939
10,AGAGAAAG,-0.00961
11,GTCATTAA,0.25
12,GTCCCTTA,0.288
13,ATGGCAGG,0.12
14,GAATATTA,0.232
15,CCGCCCGA,0.148
16,CAATCGCC,0.00157
17,GGTGCAAC,-0.13
18,AGAACGAA,0.179
19,GCCTGAAC,-0.211
20,AGTAGTTG,0.253
21,AGGGTTTG,0.172
22,AAGGACTC,-0.0561
23,AAGATTCA,0.0877
24,GAACAGAA,0.0366
25,AACCTGTC,-0.0794

row,Sequence,PBM E-score
1,GCGTGAGA,0.297
2,ACGTCAGC,0.129
3,ACATAGTA,0.0458
4,GTATATTA,0.107
5,ATAAATTA,0.316
6,CTAGTTGA,0.128
7,ATCGCGCA,-0.004
8,CGCCGTGC,0.0708
9,GGAATTAA,0.153
10,AAATAGAC,0.165
11,GATATACA,0.0803
12,AAGCTATC,0.153
13,AAAACCAT,0.137
14,GCATTCCC,-0.0654
15,ACGATACA,-0.0148
16,GACAAAAA,0.0692
17,AGAGTTGA,-0.073
18,TCTTTGAA,-0.105
19,AGCCTGAT,-0.168
20,AGAAGTAC,-0.0369
21,ATAAATAA,0.237
22,CTCGATTA,0.251
23,GGGGCCCA,0.117
24,ACTCAGGG,0.294
25,AGAGTTAG,-0.0429

row,Sequence,PBM E-score
1,ACATTAAA,0.143
2,AACACGAC,0.0492
3,AACGCGGA,0.0806
4,AGTGCAAT,0.0654
5,CAAAAGGA,-0.0703
6,CGATATTC,0.153
7,ACGAATTA,0.1
8,CATTTATC,0.0481
9,ATACTGAG,0.255
10,CTGGTTCC,0.158
11,GATTCGCA,0.121
12,AATCGGAG,0.105
13,ACCCTGAG,0.368
14,GCAACATA,0.0428
15,ATAATTGA,0.276
16,AAAGTTCG,0.127
17,TCAGTGCA,0.0253
18,GACTGAAA,0.0848
19,CTGGAATC,-0.164
20,ATATAACC,0.145
21,CGATATAG,0.14
22,AAAATGCG,0.0104
23,GATGCAAA,0.0177
24,ATCAAAAA,0.237
25,CAAGTGTA,-0.0141

row,Sequence,PBM E-score
1,GCCCCAGC,0.0519
2,AGTATAAA,0.194
3,ATTTTCCC,0.124
4,AAGATAGC,0.0443
5,ACCCGCTG,-0.133
6,CGGGATGC,-0.163
7,ATTTCTCG,0.285
8,AAAATAGA,0.118
9,AAATGAAC,0.0486
10,ATTAATGA,0.235
11,ATCAGATG,-0.0502
12,ATTACAGC,-0.18
13,CTTACCAA,0.069
14,CGGAGCAA,0.0265
15,GATACCTA,0.256
16,AACAAAGG,0.0899
17,ACATGCTC,0.00619
18,CGGCCGAA,0.0577
19,GCTCGAAC,0.191
20,TGGTTCAA,0.103
21,GCGGCCCA,-0.0651
22,CGCGGATC,0.037
23,CAGTAATA,0.161
24,CTTTGGAA,-0.152
25,ATTGCGTA,0.145

row,Sequence,PBM E-score
1,ACTTTAAG,0.243
2,ATCTTTGC,0.133
3,ACACCGAC,-0.151
4,CAGATGGC,-0.107
5,AAGGTTTG,0.0916
6,CCTATCAC,-0.00258
7,ATCGAGCG,0.229
8,ATAAATAT,0.245
9,CTACTGAA,0.029
10,ATATCCGG,0.0451
11,CCCTGAGG,0.236
12,ACTGTGGA,-0.109
13,AATTTCAA,-0.0693
14,CAAGAGAA,0.232
15,GGCGAACA,-0.00418
16,TCCAGGGA,0.242
17,GAATAATA,0.238
18,CCCTGTAA,0.294
19,AAAACTAA,0.234
20,AAAGCAGT,0.201
21,AAACAAAA,0.0254
22,AATTGGGT,0.26
23,ACTTTAAA,0.0738
24,CAAATGAC,0.0271
25,AAAGCTTG,0.00751

row,Sequence,PBM E-score
1,CATATATA,0.205
2,AAGTCTAT,-0.0746
3,CTGGTGCC,-0.212
4,ATAATCCG,0.0659
5,CAGGACTG,-0.241
6,AGTGCAAA,0.258
7,CCTCGTAC,0.0199
8,AACGGATT,0.148
9,TAGATACA,0.0563
10,CCAATACC,0.0351
11,CAGCGCCG,-0.09
12,CGCAGCTA,-0.0329
13,AGTCCAAC,0.0694
14,GAGCTACA,-0.114
15,GAGACGGC,-0.0458
16,CGTTGCAA,0.0314
17,AGAGGGTC,-0.0416
18,GAACCCAA,0.0482
19,CAACCCTC,0.0136
20,ATAACTAA,0.0389
21,ACCTACAT,0.00858
22,GGCCAACC,0.0203
23,AAGTTTCA,0.149
24,TATATCGA,0.278
25,AGTGAGGC,-0.0681

row,Sequence,PBM E-score
1,CTGCTTTA,0.23
2,AAGAGAAG,-0.0556
3,CTGCGCGC,0.306
4,AACAATAT,0.266
5,AGGTGTAC,-0.145
6,TAACACTA,0.248
7,GGTTATGA,-0.0752
8,GACCCTTA,0.321
9,ATCCCTCG,0.0848
10,CCGCAGAG,-0.193
11,CGTTCTCA,-0.0327
12,ATATCGCG,0.331
13,ATTACAGA,0.0258
14,CTTGCAAA,0.232
15,AATATTAC,0.14
16,ATTTTGAG,0.0761
17,TGCCCGCA,0.148
18,CACCTGGG,-0.0933
19,TAATTCCA,0.0521
20,GCACTAAA,0.0452
21,CAGGGAAC,0.0728
22,AGTCTCGG,-0.0965
23,ACCGTTCA,-0.164
24,CAGGGTCA,0.0802
25,TCGCCGAA,-0.124

row,Sequence,PBM E-score
1,AAGAGGTA,0.0504
2,GATCAACA,-0.0582
3,CAGAGACG,0.0459
4,CGAATACA,0.0068
5,ACCAACAT,0.0787
6,AGGGACAC,0.204
7,TCGAAACA,0.232
8,GATAATTA,0.0635
9,ATTAGTAC,0.14
10,AACTTTGA,-0.0178
11,GGCGCGAC,0.149
12,GCGCGGGA,0.0263
13,CTTGGTCA,0.138
14,AGTATGAT,0.223
15,AATATCGG,0.137
16,AACTACTG,0.0512
17,CAGCCTAG,0.0198
18,CAGACGGC,-0.16
19,TGTCCGAA,0.143
20,CACCCTGC,0.191
21,ATCCGTAA,-0.136
22,CGTTTTTC,-0.117
23,GAAAAGTC,-0.0781
24,AAAGGAAA,0.0754
25,AATACTAC,0.0385

row,Sequence,PBM E-score
1,CGGGTAAG,-0.13
2,AACCTATG,-0.101
3,AATTCGCT,0.318
4,AAACAAAC,-0.0324
5,AACGCGCA,0.0385
6,AGGGCTGA,-0.201
7,ACCCCTCA,0.0629
8,CACCAAGA,0.00109
9,AACAATCG,-0.0412
10,ACTTCCTG,0.0859
11,GATCGCGA,0.168
12,CCGTGGAA,-0.00678
13,AGGGACTA,0.242
14,GACAAAAC,0.274
15,ATAATACA,0.282
16,CATGGTCA,0.236
17,ACAGTTCG,0.103
18,CCCCTGAC,0.235
19,CAAGAACA,0.007
